Assay outcomes from PubChem.
Most compounds without a hit are left out; they make up all but 6.7% or so of the library.
KB-V1 MDR tox: kills drug-selected multidrug resistant KB-V1 cells; Potency, µM (titrated, usually from 46.1 µM), hits mostly cytotoxic; KB-V1 MDR cells viability, CellTiter-Glo, 72 h; 400,000 tested, 3.4% active; note: % is set by controls: 0 for no effect and ±100 for the full control effect; nearly all actives have a fitted effect of over 60% in size
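Following 72 h at 37 degrees C with compound, KB-V1 cell viability was read by CellTiter-Glo luminescence, medium being phenol-red-free DMEM plus 10% FBS; concentration-response parameters came from normalized, curve-fitted qHTS data.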
PINK1 modulator: changes PINK1 expression | PINK1 immunofluorescence, high-content cytometry, 24 h | Potency, µM (top dose mostly 76.6 µM), for the others: at the top dose activation (PINK1 increase), usual class: activators | 410,000 tested, 0.2% active | AID 624263; active = well fitted activation curve with a large enough effect; inconclusive = small, poorly fitted or top-dose-only effect; cell line not stated here; note: % of control where 0% means no effect; nearly all actives have a fitted effect of over 65% in size
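Cells are seeded, rested 12 hours, then given compound at five concentrations or DMSO for 24 hours. After fixation, blocking and antibody staining, PINK1 amount and mitochondrial localization are scored; CCCP serves as control.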
SW480 rerep: inducers of DNA re-replication in SW480 colon cancer cells; SW480 DNA re-replication, Hoechst DNA content imaging, 48 h; Potency, µM (titrated, usually from 46.1 µM), inactives show at the highest dose re-replication activation, usual class: activators; 340,000 tested, 1.8% active; note: % of control where 0% means no effect; nearly all actives have a fitted effect of over 55% in size
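250 cells/well; 23 nL cpd via pin tool; 48 hr, 37 C, 5% CO2; Hoechst 40 min; imager read of total nuclear intensity, ex 405/em 500-530 nm.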
KB-3-1 cytotox: kills parental KB-3-1 adenocarcinoma cells; 400,000 tested, 1.4% active; Potency, µM (doses to about 46.1 µM), most hits filed as cytotoxic; KB-3-1 viability, CellTiter-Glo ATP luminescence, 72 h; note: % is set by controls: 0 for no effect and ±100 for the full control effect; nearly all actives have a fitted effect of over 60% in size
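Cytotoxicity measured as CellTiter-Glo luminescence after 72 h at 37 C. Compound titrations were pinned onto drug-naive KB-3-1 parental adenocarcinoma cells grown in DMEM with 10% FBS, and normalized data fitted to concentration-response curves.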
MCF10A rereplic: inducers of DNA re-replication in MCF 10A breast cells. MCF 10A DNA re-replication, Hoechst nuclear intensity, 48 h. Potency, µM (series often up to 46.1 µM), inactives show at the highest dose activity, positive = re-replication, actives largely listed as activators. 350,000 tested, 2.9% active. AID 624296; note: % of control where 0% means no effect; nearly all actives have a fitted effect of over 50% in size
An asterisk follows results filed as active; i = inactive; ? = inconclusive; / = no result shown; ! = not confirmed by another sample; [ ] = another dose, or the depositor's remark. Unless noted, calls come from the whole dose curve; as a rule, active = well fitted curve in the direction sought with a large enough effect; inconclusive = small, poorly fitted or top-dose-only effect, or another doubt; inactive = no such curve, though single readings can be large; an effect the other way counts as inactive or inconclusive. Potency is the fitted concentration of half-maximal effect.

SMILES	KB-V1 MDR tox	PINK1 modulator	SW480 rerep	KB-3-1 cytotox	MCF10A rereplic
COc1ccc2sc(-c3ccc(N(C)C)cc3)c(C#CCCO)c2c1	?	7%	4.1µM*	?	?
O=C(NCCc1ccccc1F)C1CC(=O)N(c2cccc(C(F)(F)F)c2)C1 (stereo not drawn)	13µM*	-1%	-1%	i	5%
CN(C)c1ccc(/C=C2\SC(=S)N(Nc3ncc(C(F)(F)F)cc3Cl)C2=O)cc1	i	18µM*	?	i	10%
COc1ccc2ccc3cccc[n+]3c2c1	i	-3%	?	13µM*	?
COc1ccc(OC)c(Nc2c3ccccc3nc3ccccc23)c1	21µM*	?	21µM*	12µM*	21µM*
OCCNc1nc(-c2ccccc2)c2cc(Cl)ccc2n1	?	-2%	?	i	21µM*
COc1ccc(Cn2c(=O)cc(N)n(-c3ccccc3C)c2=O)cc1	i	3%	15µM*	?	?
O=C1NC(=O)C(Cc2ccccc2F)(C2CCN(Cc3cccn3-c3cccnc3)CC2)N1 (stereo not drawn)	/	0%	/	/	/
O=C(Nc1ccccc1)c1ccccc1NS(=O)(=O)c1ccc(Cl)s1	4.1µM*	?	1%	5.2µM*	10%
COc1ccccc1C(=O)COC(=O)Cc1n[nH]c(=O)c2ccccc12	i	-2%	-5%	i	-2%
Cc1cc(C(=O)N2CCN(c3ccccc3O)CC2)c(C)o1	i	4%	-3%	i	10%
Cc1ccc(/C=N/Nc2cc(C)nc(NCc3ccccc3)n2)cc1	i	?	?	i	?
Cc1cc2c(cc1C)C(c1ccccc1OC(C)C)CC(=O)N2 (stereo not drawn)	?	0%	5.2µM*	5.8µM*	1.5µM*
O=C(c1ccc(COc2ccc(Cl)cc2)o1)N1N=C(C(F)F)CC1(O)C(F)F (stereo not drawn)	i	?	9%	?	?
COc1ccccc1C1CN(Cc2cn(C)nc2C)Cc2ccccc2O1 (stereo not drawn)	/	0%	/	/	/
COc1ccc2nc(NC(=O)c3ccoc3C)sc2c1	7.3µM*	5%[38.3 µM]	13%	i	?
CCOC(=O)N1CCN(S(=O)(=O)c2ccc3c(c2)SC(C)C(=O)N3)CC1 (stereo not drawn)	4.6µM*	1%	-4%	?	-5%
O=C(Nc1cccc(S(=O)(=O)NC2=NCCCCC2)c1)c1cc(-c2ccncc2)nc2ccccc12	i	-2%	-6%	i	-3%
Cc1nc2ncccn2c1-c1csc(NCc2ccco2)n1	16µM*	4%	-17%	?	21%
CC[C@H](C)/C=C/C1=CC2=C(Cl)C(=O)[C@@]3(C)OC(=O)C(C(=O)[C@H](C)[C@@H](C)O)=C3C2=CO1	i	17%	-5%	i	?
CCc1c(C)c(C#N)c2nc3ccccc3n2c1Nc1cccc(C(F)(F)F)c1	i	6%	/	?	/
CC(C)(C)c1ccc(NC(=O)CON=C(N)c2ccccc2)cc1	i	4%	0.29µM*	i	15%
CC(C)(C)c1ccc(C(=O)CC(Sc2ccc(Cl)cc2)C(=O)O)cc1 (stereo not drawn)	?	-2%	?	?	23µM*
O=C1/C(=C/c2ccc(Br)cc2)Oc2cc(O)ccc21	?	?	?	i	15µM*
OC(CNCc1ccco1)COc1ccccc1 (stereo not drawn)	0.0018µM*	1%	17%	i	8%
SMILES	KB-V1 MDR tox	PINK1 modulator	SW480 rerep	KB-3-1 cytotox	MCF10A rereplic
CCOC(=O)C1CCN(C(c2ccccn2)c2c(C)[nH]c3ccccc23)CC1 (stereo not drawn)	i	2%	?	18µM*	21µM*
CC(=O)Oc1ccc(C)cc1	/	/	1%	/	2%
c1ccc2c(c1)ccn1c(Cc3ccsc3)c(C3CCCCC3)nc21	i	?	/	i	/
COc1ccccc1C=NNC(=O)NN=Cc1ccccc1OC	i	10%	1%	i	-13%
CCCCN1C(=O)C(CC(=O)NCc2ccco2)CC(C(=O)N2CCOCC2)=C1C (stereo not drawn)	i	1%	/	i	/
COc1ccccc1S(=O)(=O)Cc1ccc(C(=O)N2CCN(c3ccc(C)cc3)C(C)C2)o1 (stereo not drawn)	?	5%	?	?	24%
COc1cccc(C2=NOC(C(=O)NCc3ccccc3)C2)c1 (stereo not drawn)	?	9%	?	12µM*	1.6µM*
CCOc1ccc(N(C)S(=O)(=O)c2cc(-c3cc(C)no3)ccc2C)cc1	?	1%	21µM*	?	?
N#CC1=C(S)N(c2ccccc2)C(c2ccc(-c3cccc(Cl)c3)o2)NC1=O (stereo not drawn)	i	1%	23µM*	i	?
Cc1c(Cl)cccc1-n1c(SCC(=O)NCc2ccccc2)nc2n[nH]c(C)c2c1=N	/	2%	/	/	/
CC(C)=C1C2CCC1C(C(=O)Nc1sc(C)c(-c3ccc(C(C)C)cc3)c1C(N)=O)C2C(=O)O (stereo not drawn)	2.1µM*	12%	?	?	33%
O=C(NCc1ccccc1)c1cc2ccccc2o1	?	0%	9%	i	-1%
COc1ccccc1CCN=C(N)NS(=O)(=O)c1ccccc1F	/	-2%	-3%	/	6%
COc1cccc(C(c2c(N)[nH]c(=S)[nH]c2=O)c2c(N)[nH]c(=S)[nH]c2=O)c1	i	0%	5.2µM*	i	-9%
CN(CC(=O)N1CCCCC1)S(=O)(=O)c1cccc2nsnc12	?	-1%	-1%	i	0%
COc1ccc(-c2oc3ncn(CCN4CCOCC4)c(=N)c3c2-c2ccc(OC)cc2)cc1	?	9%[38.3 µM]	?	?	13µM*
Cc1nc2c3cc(F)ccc3n(CCN3CCCCC3)c2s1	i	7%	?	?	23µM*
CC(C)CCNc1nc(-c2ccco2)c2c(c1C#N)CCCC2	i	14%	?	i	7.3µM*
Cc1ccc(N(CC(=O)N/N=C/c2cc(C)n(-c3ccccc3)c2C)S(C)(=O)=O)c(C)c1	i	-3%	-2%	i	0%
CCCCCCSc1cccc(-c2nc3ccc(Cl)cn3c2NCCCC)c1	?	7%	-4%	i	23%
COc1ccc(NC(=O)c2cc(Br)ccc2Cl)c([N+](=O)[O-])c1	i	5%	14%	i	?
N=c1ccn2c(n1)OC1C(O)[C@@H](CO)O[C@H]12 (stereo partly drawn)	/	-1%	/	/	/
